From the supplement of paper PMC11732987, “Enantioselective OTUD7B fragment discovery through chemoproteomics screening and high-throughput optimisation” (Communications Chemistry, 2025)

How the values were obtained:
Assay in all cases: log2 ratio of Biotin-Ahx-Ub-VS probe labelling (fragment/DMSO); higher = less target engagement (more negative = stronger competition), active = hit call of the paper (q ≤ 0.05, log2 ratio ≤ -1)
Details in all cases: compound concentration: 200 uM; treatment time: 3 h
USP42 = biological target: T1, USP42 (UniProt Q9H9J4)
T1 sequence (whole entry): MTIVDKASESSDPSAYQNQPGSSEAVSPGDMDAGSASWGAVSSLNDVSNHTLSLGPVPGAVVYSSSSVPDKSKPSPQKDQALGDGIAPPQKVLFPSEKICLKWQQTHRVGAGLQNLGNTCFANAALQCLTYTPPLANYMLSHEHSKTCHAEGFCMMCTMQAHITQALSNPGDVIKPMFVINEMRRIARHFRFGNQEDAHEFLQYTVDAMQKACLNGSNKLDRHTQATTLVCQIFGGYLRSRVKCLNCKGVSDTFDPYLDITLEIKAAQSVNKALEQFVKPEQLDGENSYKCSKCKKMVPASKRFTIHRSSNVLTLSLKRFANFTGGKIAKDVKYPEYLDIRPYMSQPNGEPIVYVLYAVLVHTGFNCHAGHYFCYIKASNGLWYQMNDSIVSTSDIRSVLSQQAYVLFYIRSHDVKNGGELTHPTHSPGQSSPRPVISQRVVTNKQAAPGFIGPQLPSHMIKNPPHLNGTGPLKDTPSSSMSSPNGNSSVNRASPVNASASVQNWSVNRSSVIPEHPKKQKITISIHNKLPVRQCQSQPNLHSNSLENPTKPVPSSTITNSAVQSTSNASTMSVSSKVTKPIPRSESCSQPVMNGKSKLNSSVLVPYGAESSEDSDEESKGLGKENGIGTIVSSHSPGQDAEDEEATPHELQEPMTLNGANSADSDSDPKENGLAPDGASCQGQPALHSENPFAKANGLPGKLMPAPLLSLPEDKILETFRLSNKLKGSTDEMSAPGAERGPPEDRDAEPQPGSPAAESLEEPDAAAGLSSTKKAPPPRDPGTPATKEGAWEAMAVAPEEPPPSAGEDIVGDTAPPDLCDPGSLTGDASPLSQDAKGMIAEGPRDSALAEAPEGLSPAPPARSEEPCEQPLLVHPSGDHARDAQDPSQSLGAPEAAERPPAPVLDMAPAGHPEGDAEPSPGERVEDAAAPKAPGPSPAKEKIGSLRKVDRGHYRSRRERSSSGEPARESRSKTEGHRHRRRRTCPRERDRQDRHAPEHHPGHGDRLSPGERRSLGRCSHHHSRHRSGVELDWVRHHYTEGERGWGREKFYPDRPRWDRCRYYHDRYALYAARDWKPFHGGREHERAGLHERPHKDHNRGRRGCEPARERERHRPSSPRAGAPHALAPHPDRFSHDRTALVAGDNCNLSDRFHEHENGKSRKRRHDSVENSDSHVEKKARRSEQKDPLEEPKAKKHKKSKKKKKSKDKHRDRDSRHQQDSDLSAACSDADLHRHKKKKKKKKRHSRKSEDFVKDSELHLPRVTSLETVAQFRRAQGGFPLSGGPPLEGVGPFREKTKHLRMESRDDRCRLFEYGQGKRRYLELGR
In short: (§1)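 Each value is an average log2 ratio of fragment to vehicle, tested by unpaired t-test. The underlying Spectronaut label-free quantities were global-median-normalised, and only proteins with ≥2 unique peptides were included. Triplicate HEK293T lysate samples (495 µg) were exposed to fragment at 200 µM or vehicle for 3 h, then to Biotin-Ahx-Ub-VS at 0.5 µM final for 1 h, before NeutrAvidin enrichment of labelled DUBs, LysC and trypsin digestion, and diaPASEF LC-MS/MS.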

USP46 = USP46 (UniProt P62068)
Chain of USP46 (P62068 whole entry): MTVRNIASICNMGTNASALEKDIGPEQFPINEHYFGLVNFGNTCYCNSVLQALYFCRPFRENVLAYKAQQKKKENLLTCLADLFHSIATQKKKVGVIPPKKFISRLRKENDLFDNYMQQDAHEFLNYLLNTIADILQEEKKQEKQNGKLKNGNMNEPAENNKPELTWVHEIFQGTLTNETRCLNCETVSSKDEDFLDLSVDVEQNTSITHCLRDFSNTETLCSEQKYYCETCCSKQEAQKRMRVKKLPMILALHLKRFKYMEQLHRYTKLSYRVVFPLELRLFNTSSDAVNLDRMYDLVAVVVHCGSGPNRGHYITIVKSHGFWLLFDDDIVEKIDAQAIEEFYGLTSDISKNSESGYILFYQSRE
In short: as §1

USP47 = biological target: T2, USP47 (UniProt Q96K76)
T2 sequence (whole entry): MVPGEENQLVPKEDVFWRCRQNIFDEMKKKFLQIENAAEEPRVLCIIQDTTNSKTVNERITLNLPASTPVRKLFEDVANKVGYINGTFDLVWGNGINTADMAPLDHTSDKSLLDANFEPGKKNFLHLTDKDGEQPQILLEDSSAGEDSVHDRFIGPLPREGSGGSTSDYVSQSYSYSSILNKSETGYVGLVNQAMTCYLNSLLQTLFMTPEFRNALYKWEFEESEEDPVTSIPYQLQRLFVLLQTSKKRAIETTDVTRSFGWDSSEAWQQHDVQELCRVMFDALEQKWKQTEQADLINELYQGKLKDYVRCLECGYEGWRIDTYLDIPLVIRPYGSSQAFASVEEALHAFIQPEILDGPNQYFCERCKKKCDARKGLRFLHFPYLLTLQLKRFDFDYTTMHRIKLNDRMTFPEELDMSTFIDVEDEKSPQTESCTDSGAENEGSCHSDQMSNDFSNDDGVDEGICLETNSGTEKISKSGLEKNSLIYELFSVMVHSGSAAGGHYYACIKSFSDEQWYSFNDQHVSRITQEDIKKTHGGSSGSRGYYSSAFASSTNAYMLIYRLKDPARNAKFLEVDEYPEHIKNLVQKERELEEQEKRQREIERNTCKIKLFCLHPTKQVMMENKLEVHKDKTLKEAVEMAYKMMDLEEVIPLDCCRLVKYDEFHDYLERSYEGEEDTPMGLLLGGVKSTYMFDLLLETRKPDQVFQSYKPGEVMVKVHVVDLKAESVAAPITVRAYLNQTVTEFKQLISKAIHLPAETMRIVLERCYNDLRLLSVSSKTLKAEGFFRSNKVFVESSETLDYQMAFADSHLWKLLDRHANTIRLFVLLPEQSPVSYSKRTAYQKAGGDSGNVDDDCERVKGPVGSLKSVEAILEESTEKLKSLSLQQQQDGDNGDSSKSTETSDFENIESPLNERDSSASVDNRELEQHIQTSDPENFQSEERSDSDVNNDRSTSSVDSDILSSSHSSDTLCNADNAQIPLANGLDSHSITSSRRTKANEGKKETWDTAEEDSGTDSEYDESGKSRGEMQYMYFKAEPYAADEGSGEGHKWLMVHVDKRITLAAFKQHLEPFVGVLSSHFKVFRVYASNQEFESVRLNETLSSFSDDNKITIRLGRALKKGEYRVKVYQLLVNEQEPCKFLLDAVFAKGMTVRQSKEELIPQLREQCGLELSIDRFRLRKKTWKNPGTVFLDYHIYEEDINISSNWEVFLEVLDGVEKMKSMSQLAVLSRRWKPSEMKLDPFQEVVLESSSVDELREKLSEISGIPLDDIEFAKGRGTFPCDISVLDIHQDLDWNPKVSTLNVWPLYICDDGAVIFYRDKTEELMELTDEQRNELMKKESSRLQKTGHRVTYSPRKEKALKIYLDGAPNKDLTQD
In short: as §1

USP48 = biological target: T3, USP48 (UniProt Q86UV5)
T3 sequence (whole entry): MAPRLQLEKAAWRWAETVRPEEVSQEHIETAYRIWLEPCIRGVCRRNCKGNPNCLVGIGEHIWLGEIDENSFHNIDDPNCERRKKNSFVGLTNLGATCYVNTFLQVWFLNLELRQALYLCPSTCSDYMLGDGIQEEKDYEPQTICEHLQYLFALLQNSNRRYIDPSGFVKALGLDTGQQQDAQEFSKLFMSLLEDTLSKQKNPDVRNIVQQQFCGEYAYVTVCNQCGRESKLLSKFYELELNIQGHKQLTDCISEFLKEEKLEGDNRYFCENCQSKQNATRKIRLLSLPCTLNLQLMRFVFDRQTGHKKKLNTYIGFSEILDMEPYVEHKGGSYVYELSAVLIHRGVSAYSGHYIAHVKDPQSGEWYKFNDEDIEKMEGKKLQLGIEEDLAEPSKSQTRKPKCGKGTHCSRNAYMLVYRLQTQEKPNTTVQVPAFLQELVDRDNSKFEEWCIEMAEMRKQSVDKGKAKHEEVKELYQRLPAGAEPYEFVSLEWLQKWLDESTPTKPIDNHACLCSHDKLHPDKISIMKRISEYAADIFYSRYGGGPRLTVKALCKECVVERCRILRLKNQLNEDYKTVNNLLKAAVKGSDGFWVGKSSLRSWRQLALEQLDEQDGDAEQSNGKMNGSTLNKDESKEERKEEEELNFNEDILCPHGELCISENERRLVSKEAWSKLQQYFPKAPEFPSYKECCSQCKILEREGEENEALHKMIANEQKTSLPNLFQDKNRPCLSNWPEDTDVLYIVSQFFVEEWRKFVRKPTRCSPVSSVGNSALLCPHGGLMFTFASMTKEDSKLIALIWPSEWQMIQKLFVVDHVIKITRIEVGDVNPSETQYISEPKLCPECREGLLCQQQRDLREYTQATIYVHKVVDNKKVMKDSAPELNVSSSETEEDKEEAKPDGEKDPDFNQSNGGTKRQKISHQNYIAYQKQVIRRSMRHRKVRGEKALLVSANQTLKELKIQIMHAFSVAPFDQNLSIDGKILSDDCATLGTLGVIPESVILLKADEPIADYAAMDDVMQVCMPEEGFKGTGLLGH
In short: as §1

USP5 = biological target: T4, USP5 (UniProt P45974)
T4 sequence (whole entry): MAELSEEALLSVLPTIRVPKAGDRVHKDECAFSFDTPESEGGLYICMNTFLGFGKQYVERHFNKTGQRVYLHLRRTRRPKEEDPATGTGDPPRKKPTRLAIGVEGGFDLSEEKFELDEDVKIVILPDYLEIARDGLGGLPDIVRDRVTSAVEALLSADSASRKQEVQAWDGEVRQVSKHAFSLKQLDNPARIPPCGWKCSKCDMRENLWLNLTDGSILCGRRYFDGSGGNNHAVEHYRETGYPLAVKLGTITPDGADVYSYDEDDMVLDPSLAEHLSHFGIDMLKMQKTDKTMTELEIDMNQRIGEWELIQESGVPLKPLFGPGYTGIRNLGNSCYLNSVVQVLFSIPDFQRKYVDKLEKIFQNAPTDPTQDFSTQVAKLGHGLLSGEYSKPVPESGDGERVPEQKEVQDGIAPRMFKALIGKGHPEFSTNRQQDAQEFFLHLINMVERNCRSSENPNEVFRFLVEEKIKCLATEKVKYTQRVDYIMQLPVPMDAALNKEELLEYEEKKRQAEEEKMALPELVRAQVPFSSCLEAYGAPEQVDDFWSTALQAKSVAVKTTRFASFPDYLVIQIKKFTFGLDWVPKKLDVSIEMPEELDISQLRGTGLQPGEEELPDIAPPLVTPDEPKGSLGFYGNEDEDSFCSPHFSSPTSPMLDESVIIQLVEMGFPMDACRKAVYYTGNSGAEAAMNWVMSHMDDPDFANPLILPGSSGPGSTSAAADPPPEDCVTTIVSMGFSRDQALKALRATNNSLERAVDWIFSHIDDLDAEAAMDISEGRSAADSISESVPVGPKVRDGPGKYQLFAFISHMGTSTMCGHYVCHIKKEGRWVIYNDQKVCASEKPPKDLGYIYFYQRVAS
In short: as §1

USP54 = USP54 (UniProt Q70EL1)
Chain of USP54 (Q70EL1 whole entry): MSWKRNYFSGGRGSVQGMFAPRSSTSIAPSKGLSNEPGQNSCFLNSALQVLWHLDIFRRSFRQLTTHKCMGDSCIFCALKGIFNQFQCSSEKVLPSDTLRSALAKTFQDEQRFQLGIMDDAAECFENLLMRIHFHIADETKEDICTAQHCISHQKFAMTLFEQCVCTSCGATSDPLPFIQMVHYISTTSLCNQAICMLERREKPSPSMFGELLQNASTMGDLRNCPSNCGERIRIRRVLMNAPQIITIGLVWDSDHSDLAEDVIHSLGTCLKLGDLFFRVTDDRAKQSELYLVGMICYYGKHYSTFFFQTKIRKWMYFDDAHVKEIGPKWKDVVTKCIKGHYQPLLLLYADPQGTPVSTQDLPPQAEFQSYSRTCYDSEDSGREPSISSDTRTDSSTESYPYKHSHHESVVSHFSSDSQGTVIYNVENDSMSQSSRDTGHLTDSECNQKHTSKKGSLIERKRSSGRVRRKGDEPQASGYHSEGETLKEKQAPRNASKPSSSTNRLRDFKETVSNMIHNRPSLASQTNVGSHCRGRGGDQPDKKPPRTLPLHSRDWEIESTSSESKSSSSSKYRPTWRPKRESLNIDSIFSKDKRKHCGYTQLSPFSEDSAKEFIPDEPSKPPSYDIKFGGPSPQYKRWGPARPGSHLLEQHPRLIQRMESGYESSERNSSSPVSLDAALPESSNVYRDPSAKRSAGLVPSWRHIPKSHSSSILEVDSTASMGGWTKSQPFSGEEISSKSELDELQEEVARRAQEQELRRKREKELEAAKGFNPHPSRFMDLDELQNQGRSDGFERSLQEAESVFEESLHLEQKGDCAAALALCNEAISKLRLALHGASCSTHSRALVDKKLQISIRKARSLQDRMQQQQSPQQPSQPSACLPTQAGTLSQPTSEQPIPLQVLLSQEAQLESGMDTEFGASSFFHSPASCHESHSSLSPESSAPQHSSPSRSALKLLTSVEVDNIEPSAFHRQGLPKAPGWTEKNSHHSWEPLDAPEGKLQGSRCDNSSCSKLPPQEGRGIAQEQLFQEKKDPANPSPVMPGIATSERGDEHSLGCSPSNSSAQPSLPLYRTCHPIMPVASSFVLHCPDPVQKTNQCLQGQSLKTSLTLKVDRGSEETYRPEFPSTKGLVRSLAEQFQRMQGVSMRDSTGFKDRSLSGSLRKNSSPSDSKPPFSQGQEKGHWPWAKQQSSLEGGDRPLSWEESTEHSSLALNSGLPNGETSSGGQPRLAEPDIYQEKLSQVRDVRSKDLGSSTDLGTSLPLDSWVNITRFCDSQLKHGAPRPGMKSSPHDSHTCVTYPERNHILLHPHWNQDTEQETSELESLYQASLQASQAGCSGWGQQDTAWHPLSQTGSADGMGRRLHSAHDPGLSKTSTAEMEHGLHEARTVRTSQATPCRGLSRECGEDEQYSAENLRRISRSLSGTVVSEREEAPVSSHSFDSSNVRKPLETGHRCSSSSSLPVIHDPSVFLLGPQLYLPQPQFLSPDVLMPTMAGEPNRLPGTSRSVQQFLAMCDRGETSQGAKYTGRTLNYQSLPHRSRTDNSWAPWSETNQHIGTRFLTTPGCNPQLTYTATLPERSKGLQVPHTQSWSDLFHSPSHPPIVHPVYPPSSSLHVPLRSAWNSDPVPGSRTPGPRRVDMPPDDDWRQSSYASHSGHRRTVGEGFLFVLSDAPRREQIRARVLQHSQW
In short: as §1

USP7 = USP7 (UniProt Q93009)
Chain of USP7 (Q93009 whole entry, looked up): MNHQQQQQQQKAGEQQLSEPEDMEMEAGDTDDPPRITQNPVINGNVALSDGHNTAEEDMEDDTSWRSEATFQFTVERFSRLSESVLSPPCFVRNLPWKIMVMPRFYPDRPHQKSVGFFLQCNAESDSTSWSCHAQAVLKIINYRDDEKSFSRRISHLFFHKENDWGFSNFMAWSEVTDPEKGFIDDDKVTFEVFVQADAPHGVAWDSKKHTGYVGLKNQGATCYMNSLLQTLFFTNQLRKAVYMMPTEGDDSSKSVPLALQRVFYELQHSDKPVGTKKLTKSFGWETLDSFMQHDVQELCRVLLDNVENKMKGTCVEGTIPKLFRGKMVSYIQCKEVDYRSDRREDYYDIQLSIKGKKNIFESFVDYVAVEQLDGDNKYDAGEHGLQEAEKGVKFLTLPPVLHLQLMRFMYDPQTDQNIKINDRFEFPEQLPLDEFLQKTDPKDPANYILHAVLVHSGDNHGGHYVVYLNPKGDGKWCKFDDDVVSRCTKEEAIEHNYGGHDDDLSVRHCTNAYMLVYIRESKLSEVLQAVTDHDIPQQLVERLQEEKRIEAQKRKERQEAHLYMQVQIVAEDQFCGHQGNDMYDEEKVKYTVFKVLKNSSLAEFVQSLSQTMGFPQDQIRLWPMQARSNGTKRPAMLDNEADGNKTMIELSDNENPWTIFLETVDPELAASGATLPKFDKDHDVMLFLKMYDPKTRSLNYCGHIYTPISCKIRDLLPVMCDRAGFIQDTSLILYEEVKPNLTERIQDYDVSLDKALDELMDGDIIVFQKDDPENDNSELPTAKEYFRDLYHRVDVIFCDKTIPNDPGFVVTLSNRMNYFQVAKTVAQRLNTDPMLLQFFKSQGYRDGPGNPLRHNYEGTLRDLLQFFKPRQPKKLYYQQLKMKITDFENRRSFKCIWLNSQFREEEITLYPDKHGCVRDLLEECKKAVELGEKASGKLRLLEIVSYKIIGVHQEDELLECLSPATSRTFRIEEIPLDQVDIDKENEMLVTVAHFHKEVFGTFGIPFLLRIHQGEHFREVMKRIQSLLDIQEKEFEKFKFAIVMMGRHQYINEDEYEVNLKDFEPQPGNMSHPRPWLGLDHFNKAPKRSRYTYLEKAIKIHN
In short: as §1

USP8 = biological target: T5, USP8 (UniProt P40818)
T5 sequence (whole entry): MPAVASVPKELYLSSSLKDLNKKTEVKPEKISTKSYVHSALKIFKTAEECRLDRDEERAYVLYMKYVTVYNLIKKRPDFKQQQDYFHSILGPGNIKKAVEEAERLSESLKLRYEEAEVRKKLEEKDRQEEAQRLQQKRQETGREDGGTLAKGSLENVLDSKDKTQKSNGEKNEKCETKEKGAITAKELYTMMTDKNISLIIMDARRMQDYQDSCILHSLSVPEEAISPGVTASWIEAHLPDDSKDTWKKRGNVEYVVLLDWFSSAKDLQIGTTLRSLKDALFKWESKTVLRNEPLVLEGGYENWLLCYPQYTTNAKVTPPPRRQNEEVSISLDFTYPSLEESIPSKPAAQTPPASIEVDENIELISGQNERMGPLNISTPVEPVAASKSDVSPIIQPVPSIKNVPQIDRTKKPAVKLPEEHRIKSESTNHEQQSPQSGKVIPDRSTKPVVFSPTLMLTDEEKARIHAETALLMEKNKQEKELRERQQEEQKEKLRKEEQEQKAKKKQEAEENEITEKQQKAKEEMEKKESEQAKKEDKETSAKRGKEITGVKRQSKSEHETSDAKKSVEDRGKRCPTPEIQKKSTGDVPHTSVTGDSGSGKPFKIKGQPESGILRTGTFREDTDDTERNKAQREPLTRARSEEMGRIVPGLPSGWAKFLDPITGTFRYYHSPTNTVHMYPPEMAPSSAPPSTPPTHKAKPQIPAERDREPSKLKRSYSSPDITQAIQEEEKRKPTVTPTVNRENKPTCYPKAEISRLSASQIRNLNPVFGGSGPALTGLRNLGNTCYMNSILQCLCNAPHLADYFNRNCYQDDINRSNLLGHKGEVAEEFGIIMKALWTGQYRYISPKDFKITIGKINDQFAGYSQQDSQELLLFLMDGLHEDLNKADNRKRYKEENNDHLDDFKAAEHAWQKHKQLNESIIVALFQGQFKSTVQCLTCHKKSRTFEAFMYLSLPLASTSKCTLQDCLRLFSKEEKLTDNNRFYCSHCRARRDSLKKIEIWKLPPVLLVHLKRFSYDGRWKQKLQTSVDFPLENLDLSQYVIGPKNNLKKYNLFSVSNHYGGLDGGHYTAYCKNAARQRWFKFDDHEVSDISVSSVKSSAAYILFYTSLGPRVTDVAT
In short: as §1

USP9X = USP9X (UniProt Q93008)
In short: as §1

UniProt O00487 = biological target: UniProt O00487
Chain of UniProt O00487 (O00487 whole entry): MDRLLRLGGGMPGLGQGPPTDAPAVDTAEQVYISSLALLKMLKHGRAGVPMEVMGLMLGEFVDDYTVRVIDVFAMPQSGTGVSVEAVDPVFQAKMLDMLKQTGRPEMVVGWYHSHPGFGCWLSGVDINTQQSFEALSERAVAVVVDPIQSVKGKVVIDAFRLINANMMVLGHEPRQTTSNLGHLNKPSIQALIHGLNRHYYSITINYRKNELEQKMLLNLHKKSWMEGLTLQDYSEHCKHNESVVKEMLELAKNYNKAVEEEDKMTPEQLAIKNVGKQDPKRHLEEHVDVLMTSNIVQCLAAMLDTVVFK
In short: as §1

Measured: log2 ratio of Biotin-Ahx-Ub-VS probe labelling

COc1ccc(Cl)cc1NC(=O)CCl
inactive: USP42 0.21 | USP46 -0.265 | USP47 -0.266 | USP48 -0.394 | USP5 -0.409 | USP54 0.0369 | USP7 -0.593 | USP8 -0.171 | USP9X -0.48 | UniProt O00487 -0.298
